This passage reports inhibition results from ChEMBL document CHEMBL3433997, “St. Jude Leishmania screening dataset” (2016).

What is called inhibition is the drop in the measured response relative to a control, in per cent.

Assay type in all cases: functional
Assay [1] concerns the target Solute carrier family 2, facilitated glucose transporter member 1 (Homo sapiens) (UniProt P11166). As to the kind of experiment: ST_JUDE_LEISH: Cytotoxicity at 2uM final concentration against transgenic Leishmania Mexicana promastigotes LmGLUT1 that are glucose transport deficient and complemented with the human glucose transporter GLUT1. Activity is measured by DNA content using SYBR green in vitro.

Assay [2] concerns the target Hexose transporter 1 (Plasmodium falciparum) (UniProt O97467). The experiment in a line: ST_JUDE_LEISH: Cytotoxicity at 2uM final concentration against transgenic Leishmania Mexicana promastigotes LmPfHT that are glucose transport deficient and complemented with the Plasmodium falciparum hexose transporter. Activity is measured by DNA content using SYBR green in vitro.

Assay [3] concerns the target Glucose transporter (Leishmania mexicana) (UniProt O61059). As to the kind of experiment: ST_JUDE_LEISH: Cytotoxicity at 2uM final concentration against transgenic Leishmania Mexicana promastigotes LmGT2 that are glucose transport deficient and complemented with the L. Mexicana glucose transporter 2. Activity is measured by DNA content using SYBR green in vitro.

Chain of Solute carrier family 2, facilitated glucose transporter member 1 (Homo sapiens) (P11166 whole entry): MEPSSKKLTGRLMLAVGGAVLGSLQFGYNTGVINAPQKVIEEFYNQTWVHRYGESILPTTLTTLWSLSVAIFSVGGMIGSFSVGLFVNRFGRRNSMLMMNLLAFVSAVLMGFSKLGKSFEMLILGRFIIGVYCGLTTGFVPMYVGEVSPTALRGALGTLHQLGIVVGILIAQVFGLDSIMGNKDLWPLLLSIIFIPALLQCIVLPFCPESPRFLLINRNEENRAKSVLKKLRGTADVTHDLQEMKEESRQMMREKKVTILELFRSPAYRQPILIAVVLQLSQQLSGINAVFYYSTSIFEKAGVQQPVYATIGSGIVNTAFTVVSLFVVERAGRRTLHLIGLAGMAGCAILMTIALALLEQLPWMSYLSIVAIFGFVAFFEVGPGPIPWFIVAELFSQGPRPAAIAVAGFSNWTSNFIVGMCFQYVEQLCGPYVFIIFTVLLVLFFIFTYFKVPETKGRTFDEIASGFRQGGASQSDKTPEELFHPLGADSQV

For `Cc1cc(N/N=C/c2ccccc2[N+](=O)[O-])c2cc(C(F)(F)F)ccc2n1`, the inhibition is -3.14% in assay [1], 0.97% in assay [2] and 1.45% in assay [3].
Turning to `COc1cc(C=CC(=O)N2CCC3(CC2)CC(=O)c2ccccc2O3)cc(OC)c1OC`, the inhibition in assay [1] is 1.6%; in assay [2], 2.09%; in assay [3] it was -0.58%.
Consider `CCCN1CCN(CC(O)CNC(=O)Nc2ccc(Cl)cc2)CC1` (stereo not drawn), for which the values for the inhibition in assay [1], in assay [2] and in assay [3] were 2.81%, 0.64% and 4.07%, respectively.
With `Cn1c(-c2ccccc2)cc2c3c(N)nc(N)nc3ccc21`, the inhibition worked out at 105% in assay [1], 104% in assay [2] and 98.2% in assay [3].
On to `COc1ccc2nccc(N3CCC(NCc4ccc5c(n4)NC(=O)CS5)CC3)c2n1`, for which the figures for the inhibition in assay [1], in assay [2] and in assay [3] were 0.15%, -0.14% and 2.01%, respectively.
Consider `COc1ccc2nc(SC(C)C(=O)c3c[nH]c4ccccc34)[nH]c2c1` (stereo not drawn), for which the inhibition in assay [1] was 2.5%; in assay [2] it was 0.87%; in assay [3] it was 2.35%.
In the same order, the values of `N=C(NC1CC1)c1ccc2[nH]c(CCCCCc3nc4cc(C(=N)NC5CC5)ccc4[nH]3)nc2c1` are -1.14%, -0.68% and 1.61%.
In the same order, the values of `O=C(NCCCCN1CCN(CC=Cc2ccccc2)CC1)c1ccc(NC(=O)c2cc(Cl)cc(Cl)c2)cc1` are -0.99%, -0.05% and -0.79%.
Regarding `COc1cc2cc(-c3nc4ccccc4[nH]3)c(N)nc2cc1OC`, the inhibition in assay [1] is 84%; in assay [2] it was 91.3%; in assay [3] it was 67.3%.
Regarding `O=C(NCc1ccc(F)cc1)Nc1cccc(-c2ccc(-c3nc4cc(F)ccc4[nH]3)cc2)c1`, the figures for the inhibition in assay [1], in assay [2] and in assay [3] were 6.43%, 7.78% and 7.37%, respectively.
Consider `Cc1ccc(Oc2cnn(C)c(=O)c2Nc2cccc(C(=O)NCCc3ccccn3)c2)c(C)c1`, for which the values for the inhibition in assay [1], in assay [2] and in assay [3] were 4.16%, 4.25% and 3.26%, respectively.
As for `Cc1[nH]c(C)c([N+](=O)[O-])c(=O)c1-c1ccc(Oc2ccc(OC(F)(F)F)cc2)cc1`, the inhibition in assay [1] came to 0.69%; in assay [2], 1.27%; in assay [3], 1.41%.
For the compound `Cc1cc(C(=O)NC2CCN(Cc3ccccc3)CC2)ccc1-c1nc2ccc(C(F)(F)F)cc2[nH]1`, the inhibition in assay [1] is 3.67%; in assay [2] it was 2.1%; in assay [3] it was 3.25%.
`CN(C)Cc1ccc(-c2cccc(NC(=O)c3ccc(Cl)cc3)c2)cc1`: the inhibition in assay [1] is -2.32%; in assay [2] it was -0.06%; in assay [3], 0.23%.
In the case of `Cn1c(N=C2NC3(c4ccccn4)NC(=Nc4nc5ccccc5n4C)NC3(c3ccccn3)N2)nc2ccccc21` (stereo not drawn), the inhibition was determined as 1.54% in assay [1], 2.5% in assay [2] and 0.64% in assay [3].
Take `COc1cccc(Nc2nc(C)cc(NC3CCCC3)n2)c1`: the inhibition was 21.5% in assay [1], 9.71% in assay [2] and 5.08% in assay [3].
In the case of `O=C(Cc1ccccc1)NC(Nc1ccc([N+](=O)[O-])cc1)C(Cl)(Cl)Cl` (stereo not drawn), the inhibition in assay [1] was -0.19%; in assay [2], 1.43%; in assay [3], 0.18%.
Take `N=C(N)Nc1nc(-c2cccc(NC(=O)Cc3ccccc3)c2)cs1`: the inhibition is 2.29% in assay [1], 4.02% in assay [2] and 3.44% in assay [3].
In the same order, the values of `O=C(n1c(-c2cc3ccccc3n2C(=O)C(F)(F)F)cc2ccccc21)C(F)(F)F` are 4.6%, 1.94% and -0.64%.
The matching figures for `OC(c1cccc2ccccc12)C1CN(CCc2ccccc2)CCC1(O)c1ccccc1` (stereo not drawn): 9.92%, 11.8% and 3.51%.
Turning to `O=C(/C=C/c1ccc(C(F)(F)F)cc1)N1CCc2cc3nccc(N4CCN5CCC[C@H]5C4)c3cc21`, the figures for the inhibition in assay [1], in assay [2] and in assay [3] were 1.68%, 2.34% and 0.92%, respectively.
The matching figures for `CCCc1ccc(NC(=O)c2ccc(CN3CCCN(Cc4ccc(OC)cc4)CC3)cc2)cc1`: -1.19%, -0.55% and -0.74%.
For `CC(C)(C)NCCN(Cc1ccc(-c2ccc(C(F)(F)F)cc2)cc1)C(=O)Cn1c(SCc2ccc(F)cc2)nc(=O)c2c1CCC2`, the inhibition in assay [1] was 0.94%; in assay [2] it was 1.75%; in assay [3], 1.74%.
The matching figures for `Cc1c(F)cc(C(=O)NC2CC2)cc1-c1ccc2c(cnn2S(=O)(=O)c2cccs2)c1`: 2.62%, 5.11% and 0.02%.
On to `CC(C)n1ncc2c(C(=O)N3CCCC4CCCCC43)cc(C3CC3)nc21` (stereo not drawn), for which the figures for the inhibition in assay [1], in assay [2] and in assay [3] were 5.54%, 6.45% and 5.73%, respectively.
As to `COc1ccc2nc(C)cc(Nc3ccc(Oc4ccc(Cl)cc4)c(Cl)c3)c2c1`, the inhibition in assay [1] is 7.89%; in assay [2], 6.68%; in assay [3], 2.63%.
In the case of `O=C(Nc1ccc2c(c1)OCO2)NC1CCN(c2ccnc(Nc3ccc(F)cc3)n2)C1` (stereo not drawn), the inhibition in assay [1] is 0.34%; in assay [2] it was 6.37%; in assay [3] it was 3.79%.
With `COc1cc2nc(N(C)Cc3cc4c(Cl)cccc4s3)nc(N)c2cc1OC`, the figures for the inhibition in assay [1], in assay [2] and in assay [3] were -0.54%, -1.7% and -3.11%, respectively.
As for `COc1cc2cc(Cc3cnc(N)nc3N)ccc2c(OC)c1OC`, the inhibition was 0.96% in assay [1], -0.27% in assay [2] and 1.56% in assay [3].
As for `COc1ccc(-c2cnc3ccc(NCc4ccc(S(N)(=O)=O)cc4)nn23)cn1`, the inhibition was found to be 4.78% in assay [1], 4.83% in assay [2] and 5.05% in assay [3].
On to `CC1CC(C)CN(S(=O)(=O)c2cc(C(=O)Nc3cccc([N+](=O)[O-])c3)ccc2Br)C1` (stereo not drawn), for which the values for the inhibition in assay [1], in assay [2] and in assay [3] were 7.03%, 7.57% and 5.14%, respectively.
The matching figures for `O=C(/C=C/c1ccc(Cl)c(Cl)c1)N1CCC(CN2CCC(Cc3cc4ccccc4[nH]3)CC2)CC1`: 0.17%, 2.49% and 0.81%.
In the same order, the values of `COc1ccc(NC(=O)c2cn(-c3ccc(C(C)(C)C)cc3)nc2C)cc1N1CCN(C)CC1` are 1.31%, 0.2% and 1.64%.
Regarding `OCCN1CCN(c2ccc(Nc3ccnc4cc5ccccc5cc34)cc2)CC1`, the inhibition in assay [1] was 28.2%; in assay [2] it was 33.3%; in assay [3], 21.7%.
Take `O=C(C=Cc1ccc(Cl)c(Cl)c1)NCCCCCN1CCCC(CCCNC(=O)C2CC2c2ccccc2)C1` (stereo not drawn): the inhibition in assay [1] was 2.64%; in assay [2], 0.94%; in assay [3] it was 1.66%.
Consider `CN1CCc2cc(NS(=O)(=O)c3ccc(-c4ccc(Cl)cc4)cc3)c(OCCCN3CCCCC3)cc2CC1`, for which the values for the inhibition in assay [1], in assay [2] and in assay [3] were 1.09%, -0.92% and 0.92%, respectively.
